Bioassay records as filed in PubChem BioAssay.
Pf growth 48h – inhibits P. falciparum growth in the first generation, 48 h; P. falciparum luciferase growth in erythrocytes, 48 h; Potency, µM (titrated, usually from 28.7 µM), usual class: inhibitors; actives 5.9% (n = 310,000)
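Firefly luciferase activity from engineered P. falciparum reports growth; inhibitors lower the luminescent signal. Cultures contained 2% hematocrit erythrocytes at 0.1% final parasitemia.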
Pf growth 96h – inhibits malaria parasite growth, 96 h. P. falciparum luciferase reporter growth, 96 h. Potency, µM (top dose mostly 28.7 µM), most hits filed as inhibitors. actives 6.9% (n = 320,000)
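Plates of compound plus infected erythrocytes (2% hematocrit, 0.05% parasitemia final) incubate 96 hours, 37 C, 5% CO2. Detection reagent added; reduced luminescence from the parasites' luciferase reporter flags inhibition.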
LmPK inh – LmPK (Leishmania mexicana) enzyme inhibition | AID 1721 | Potency, µM (highest dose often 57.5 µM), actives largely listed as inhibitors | Q27686 | purified LmPK, Kinase-Glo ATP luminescence, 1 h | actives 0.37% (n = 290,000)
Target sequence (Q27686 whole entry, looked up): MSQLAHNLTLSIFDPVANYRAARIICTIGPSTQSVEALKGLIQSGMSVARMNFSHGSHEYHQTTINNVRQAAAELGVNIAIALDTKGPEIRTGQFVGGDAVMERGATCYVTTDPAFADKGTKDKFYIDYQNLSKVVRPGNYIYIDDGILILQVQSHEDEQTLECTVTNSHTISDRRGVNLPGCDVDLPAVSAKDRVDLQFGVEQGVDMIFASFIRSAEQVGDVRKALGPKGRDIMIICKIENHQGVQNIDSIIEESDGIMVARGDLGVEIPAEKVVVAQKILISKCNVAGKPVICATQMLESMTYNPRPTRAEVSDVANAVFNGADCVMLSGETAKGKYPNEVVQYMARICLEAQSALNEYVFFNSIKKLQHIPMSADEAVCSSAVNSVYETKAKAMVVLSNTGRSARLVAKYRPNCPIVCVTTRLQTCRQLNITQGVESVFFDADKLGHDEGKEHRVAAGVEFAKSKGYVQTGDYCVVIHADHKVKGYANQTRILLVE
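In 50 mM imidazole pH 7.2 with 7 mM MgCl2, LmPK (0.1 nM) turned over PEP (0.5 mM) and ADP (0.1 mM) for 1 h at room temperature. Luciferase read-out of ATP.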
Cycloheximide cs – counter-screen for Shiga toxin inhibitors: cycloheximide protein synthesis inhibition; AID 2314; max response, %; actives 12% (n = 300,000); cell reporter, cycloheximide protein synthesis inhibition counterscreen; in the data active = max response mostly above about 13%, no sharp cut-off; inactive = mostly below about 14%; note: read at 38.3 µM for the half of the compounds with a filed dose
Shiga toxin inh – blocks Shiga toxin action in Vero cells; actives 9.2% (n = 290,000); Vero cells, Shiga toxin protein synthesis inhibition reporter; inhibition, % at 38.7 µM; in the data active = inhibition mostly above about 28%, no sharp cut-off; inactive = mostly below about 43%
Hits are given with their value; [ ] = another dose, or the depositor's remark. Only some compounds are listed: those with a hit (about 22% of all), similar ones and a draw of the others. Unless noted, calls come from the whole dose curve; as a rule, active = well fitted inhibition curve with a large enough effect; inconclusive = small, poorly fitted or top-dose-only effect, or another doubt; inactive = no such curve, though single readings can be large or run the other way.

Results for O=C(NC1CCCC1)C(c1ccccc1)N(C(=O)c1ccno1)c1cccnc1 (configuration not stated) ?
LmPK inh: inactive; Cycloheximide cs: inactive; Shiga toxin inh: inactive

What do the screens show for `CN1C[C@@H]2C(c3ccccc3)C3(c4cccnc4)CC2(C3)[C@H]1c1ccccc1` (some centres not stated)?
Pf growth 48h: 12µM; Pf growth 96h: 12µM; LmPK inh: inactive; Cycloheximide cs: inactive; Shiga toxin inh: inactive

What do the screens show for `Cc1cc(C)nc(NC(=O)Nc2ccc3c(c2)OCO3)c1`?
Pf growth 48h: inactive; Pf growth 96h: inactive; LmPK inh: inactive; Cycloheximide cs: 47; Shiga toxin inh: 65

How did COc1ccc(Nc2cc(Nc3cccc(OC)c3)ncn2)cc1 do in these assays?
Pf growth 48h: inactive; Pf growth 96h: inconclusive; LmPK inh: inactive; Cycloheximide cs: 54; Shiga toxin inh: 56

What do the screens show for `CCCOc1cccc(C2C(C(=O)c3cc4ccccc4o3)=C(O)C(=O)N2c2cc(C)on2)c1` (configuration not stated)?
Pf growth 48h: inconclusive; Pf growth 96h: 3.7µM; LmPK inh: inactive; Cycloheximide cs: inactive; Shiga toxin inh: inactive

What do the screens show for `Cc1cc(C)c(OCC(=O)OCC(=O)N2CCCc3ccccc32)c(C)c1`?
Pf growth 48h: inactive; Pf growth 96h: inconclusive

Results for CC(=O)c1ccc(NC(=O)CSc2nnc(-c3ccoc3C)n2Cc2ccccc2)cc1 ?
Pf growth 48h: inactive; Pf growth 96h: inactive; LmPK inh: inactive; Cycloheximide cs: 24; Shiga toxin inh: 31

What do the screens show for `O=C(CCNS(=O)(=O)c1cccc2nsnc12)Nc1ccc2c(c1)OCCO2`?
Pf growth 48h: inactive; LmPK inh: inactive; Cycloheximide cs: 23.5; Shiga toxin inh: inactive

How did O=C(CN(c1ccccc1)S(=O)(=O)c1ccccc1)N/N=C/c1ccco1 do in these assays?
Pf growth 48h: inactive; Pf growth 96h: 3.7µM; LmPK inh: inactive; Cycloheximide cs: inactive; Shiga toxin inh: inactive

How did O=C(C/C=N/OCc1ccc(Cl)cc1Cl)c1ccccc1 do in these assays?
Pf growth 48h: inconclusive; Pf growth 96h: inactive; LmPK inh: inactive; Cycloheximide cs: 20.3; Shiga toxin inh: inactive

How did O/N=C/c1cccnc1Sc1ccccc1 do in these assays?
Pf growth 48h: inactive; Pf growth 96h: inactive; LmPK inh: inactive; Cycloheximide cs: inactive; Shiga toxin inh: inactive

How did Cc1ccc(C(=O)N2CCN(S(=O)(=O)N3CCCCC3)CC2)cc1 do in these assays?
Pf growth 48h: inactive; Pf growth 96h: 10.4µM; LmPK inh: inactive; Cycloheximide cs: inactive; Shiga toxin inh: inactive

Results for Cc1cc(Nc2ccccc2)nc(-c2ccccc2O)n1 ?
Pf growth 48h: inactive; LmPK inh: inactive; Cycloheximide cs: 34.9; Shiga toxin inh: 106.8

How did CC#CCN1c2ccccc2[C@]23C[C@@H](C(=O)OC)N(C(=O)COCc4ccccc4)C2=NC(C(=O)OC)=C(C(=O)OC)[C@H]13 do in these assays?
LmPK inh: inactive[11.5 µM]

What do the screens show for `COc1ccc(-c2c(C#N)c(SCC(=O)c3cc4ccccc4oc3=O)nc(C)c2C(=O)Nc2ccccc2)cc1`?
Pf growth 48h: inconclusive; Pf growth 96h: 12µM; LmPK inh: inactive; Cycloheximide cs: inactive; Shiga toxin inh: inactive

What do the screens show for `Cc1cccc(NC(=S)N2N=CCC2c2ccccc2)c1` (configuration not stated)?
Pf growth 96h: inconclusive; LmPK inh: inactive; Cycloheximide cs: 42; Shiga toxin inh: 119

What do the screens show for `O=C(COC(=O)CN1C(=O)C2CCCCC2C1=O)NCc1ccc(Cl)cc1Cl` (configuration not stated)?
Pf growth 48h: inactive; Pf growth 96h: inactive

Results for CCOC(=O)Cn1ccc(NC(=O)c2ccc3c(c2)OCO3)n1 ?
Pf growth 48h: inactive; Pf growth 96h: inactive; LmPK inh: inactive; Cycloheximide cs: 31; Shiga toxin inh: inactive

How did CC(C)c1c(C(=O)N/N=C/c2ccsc2)nnn1-c1nonc1N do in these assays?
Pf growth 48h: inactive; Pf growth 96h: inactive; LmPK inh: inactive; Cycloheximide cs: inactive; Shiga toxin inh: inactive

What do the screens show for `COc1ccc(CNC(=O)COC(=O)c2cnccn2)cc1`?
Pf growth 48h: inactive; LmPK inh: inactive; Cycloheximide cs: inactive; Shiga toxin inh: inactive
